Where “and” joins values, the source holds several entries; their conditions need not be identical. Equal entries are not always repeated. In all, about 5,500 compounds went through this assay and about 2,000 (36%) were called active. About 18% were inconclusive and are not listed. No stated cut-off is given here; in the data, active means normalized growth mostly below about 0.91 (no sharp cut-off); inconclusive means no clear call, values can overlap the other calls; inactive means mostly above about 0.92. This is one part of the list.
Assay: chemical genetic growth profiling, strain panel (AID 1159580);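 further: tested at 20 µM; growth read once vehicle control cultures reached saturation at 30 °C; 1 = growth at the plate median or of vehicle wells; lower values mean less growth of the strain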
Conditions: S. cerevisiae deletion strains, growth OD

Measured: normalized growth

CC1(C)S[C@@H]2C(N3C(=O)[C@@H](c4ccccc4)NC3(C)C)C(=O)N2[C@H]1C(=O)O (some centres not stated)
inactive: locus YAL021C, strain ccr4, hits give low values 1.03 | locus YAL026C, strain drs2, hits give low values 1.02 | locus YAL030W, strain snc1, hits give low values 1 | locus YBL061C, strain skt5, hits give low values 1.02 | locus YBR009C, strain hhf1, hits give low values 1.03 | locus YBR021W, strain FUR4, hits give low values 0.994 | locus YBR023C, strain chs3, hits give low values 1.04 | locus YBR171W, strain sec66, hits give low values 1.04 | locus YBR229C, strain ROT2, hits give low values 1.01 | locus YBR231C, strain swc5, hits give low values 0.975 | locus YBR279W, strain paf1, hits give low values 1.02 | locus YCL011C, strain gbp2, hits give low values 1.03 | locus YCL016C, strain dcc1, hits give low values 1.06 | locus YCL029C, strain bik1, hits give low values 1.02 | locus YCL061C, strain MRC1, hits give low values 1.03 | locus YCL069W, strain vba3, hits give low values 1.02 | locus YCR088W, strain abp1, hits give low values 1.02 | locus YDL005C, strain med2, hits give low values 1.02 | locus YDL035C, strain GPR1, hits give low values 1 | locus YDL040C, strain nat1, hits give low values 1.01 | locus YDL074C, strain BRE1, hits give low values 1.02 | locus YDL101C, strain DUN1, hits give low values 1.01 | locus YDL185W, strain tfp1, hits give low values 1.02 | locus YDL192W, strain arf1, hits give low values 1.03 | locus YDR001C, strain nth1, hits give low values 1.01 | locus YDR069C, strain doa4, hits give low values 0.977 | locus YDR101C, strain arx1, hits give low values 1.01 | locus YDR137W, strain rgp1, hits give low values 1.11 | locus YDR159W, strain sac3, hits give low values 0.958 | locus YDR162C, strain NBP2, hits give low values 1 | locus YDR195W, strain ref2 1.01 | locus YDR297W, strain sur2, hits give low values 0.98 | locus YDR318W, strain mcm21, hits give low values 1.02 | locus YDR334W, strain swr1, hits give low values 1.02 | locus YDR335W, strain msn5, hits give low values 0.989 | locus YDR388W, hits give low values 1.03 | locus YDR392W, strain spt3, hits give low values 0.952 | locus YDR502C, strain sam2, hits give low values 1.03 | locus YEL003W, strain gim4, hits give low values 1.02 | locus YEL037C, strain rad23, hits give low values 1.02 | locus YEL061C, strain CIN8 (second series), hits give low values 1.02 | locus YEL061C, strain CIN8, hits give low values 1.01 | locus YER015W, strain faa2, hits give low values 1 | locus YER016W, strain bim1, hits give low values 1.01 | locus YER110C, hits give low values 1.04 | locus YER111C, strain swi4, hits give low values 1.03 | locus YER155C, strain BEM2 (second series), hits give low values 0.975 | locus YER155C, strain BEM2, hits give low values 1 | locus YER167W, strain BCK2, hits give low values 1 | locus YFR010W, strain ubp6, hits give low values 1.03 | locus YGL078C, strain dbp3, hits give low values 1.03 | locus YGL086W, strain mad1, hits give low values 0.996 | locus YGL167C, strain pmr1, hits give low values 1.02 | locus YGL173C, strain kem1, hits give low values 1.03 | locus YGL227W, strain vid30, hits give low values 1.02 | locus YGL240W, strain doc1, hits give low values 0.972 | locus YGL248W, strain PDE1, hits give low values 1.01 | locus YGL253W, strain hxk2, hits give low values 1.02 | locus YGR078C, strain PAC10, hits give low values 1 | locus YGR135W, strain pre9, hits give low values 1.04 | locus YGR252W, strain gcn5, hits give low values 1.01 | locus YHR013C, strain ard1, hits give low values 1.06 | locus YHR027C, strain rpn1, hits give low values 1.02 | locus YHR030C, strain SLT2, hits give low values 1.01 and 0.988 | locus YHR079C, strain IRE1 (second series), hits give low values 1.02 | locus YHR079C, strain IRE1, hits give low values 0.979 | locus YHR094C, strain hxt1, hits give low values 1.03 | locus YHR129C, strain ARP1, hits give low values 0.995 | locus YHR142W, strain chs7, hits give low values 1.05 | locus YHR200W, strain rpn10, hits give low values 1.03 | locus YIL066C, strain RNR3, hits give low values 1 | locus YIL073C, strain SPO22, hits give low values 1.06 | locus YIL125W, strain kgd1, hits give low values 1.02 | locus YIR030C, strain dcg1, hits give low values 1.03 | locus YJL092W, strain hpr5, hits give low values 1.02 | locus YJL095W, strain BCK1 (second series), hits give low values 0.987 | locus YJL095W, strain BCK1, hits give low values 1.02 and 0.98 | locus YJL115W, strain asf1, hits give low values 1.02 | locus YJL129C, strain trk1, hits give low values 1.04 | locus YJL134W, strain LCB3, hits give low values 1.01 | locus YJL154C, strain vps35, hits give low values 1.02 | locus YJL164C, strain tpk1, hits give low values 1.04 | locus YJL166W, strain qcr8, hits give low values 1.02 | locus YJL168C, strain set2, hits give low values 1.03 | locus YJL187C, strain SWE1 (second series), hits give low values 1 | locus YJL187C, strain SWE1, hits give low values 0.974 | locus YJR066W, strain TOR1, hits give low values 0.944 | locus YKL009W, strain mrt4, hits give low values 0.99 | locus YKL068W, hits give low values 1.01 | locus YKL085W, strain MDH1 (second series), hits give low values 1.02 | locus YKL085W, strain MDH1, hits give low values 1.02 | locus YKL160W, strain elf1, hits give low values 1.05 | locus YKR001C, strain vps1, hits give low values 1.04 | locus YKR026C, strain gcn3, hits give low values 1.02 | locus YKR091W, strain srl3, hits give low values 1.02 | locus YLL001W, strain dnm1, hits give low values 1.04 | locus YLL026W, hits give low values 1.02 | locus YLL041C, strain sdh2, hits give low values 1 | locus YLR027C, strain aat2, hits give low values 1 | locus YLR039C, strain RIC1, hits give low values 1.03 | locus YLR058C, strain SHM2, hits give low values 1.01 | locus YLR102C, strain apc9, hits give low values 1.03 | locus YLR113W, strain HOG1, hits give low values 1 | locus YLR221C, strain rsa3, hits give low values 1.03 | locus YLR258W, strain gsy2, hits give low values 0.999 | locus YLR262C, strain YPT6 (second series), hits give low values 1.11 | locus YLR262C, strain YPT6, hits give low values 1.05 | locus YLR268W, strain sec22, hits give low values 1.02 | locus YLR320W, strain mms22, hits give low values 1.08 | locus YLR330W, strain CHS5, hits give low values 1 | locus YLR342W, strain FKS1 (second series), hits give low values 0.997 | locus YLR342W, strain FKS1, hits give low values 1.03 | locus YLR357W, strain rsc2, hits give low values 1.01 | locus YLR370C, strain arc18, hits give low values 1 | locus YLR371W, strain rom2, hits give low values 1.01 | locus YLR384C, strain iki3, hits give low values 1.02 | locus YLR418C, strain cdc73, hits give low values 1.03 | locus YML016C, strain PPZ1, hits give low values 1.01 | locus YML032C, strain rad52, hits give low values 1.02 | locus YML120C, strain ndi1, hits give low values 1.05 | locus YML124C, strain tub3, hits give low values 1.02 | locus YMR058W, strain fet3, hits give low values 1.01 | locus YMR078C, strain ctf18, hits give low values 1.03 | locus YMR125W, strain sto1, hits give low values 1.03 | locus YMR129W, hits give low values 1.02 | locus YMR205C, strain PFK2, hits give low values 0.992 | locus YMR223W, strain ubp8, hits give low values 1.04 | locus YMR231W, strain pep5, hits give low values 1.02 | locus YMR263W, strain SAP30, hits give low values 1 | locus YMR307W, strain GAS1, hits give low values 1.01 | locus YNL067W, strain RPL9B, hits give low values 1.01 | locus YNL071W, strain lat1, hits give low values 1.03 | locus YNL183C, strain NPR1, hits give low values 0.95 | locus YNL209W, strain ssb2, hits give low values 1.02 | locus YNL233W, strain BNI4, hits give low values 1 | locus YNL248C, strain rpa49, hits give low values 1.03 | locus YNL250W, strain rad50, hits give low values 1.05 | locus YNL271C, strain bni1, hits give low values 1.04 | locus YNL298W, strain CLA4, hits give low values 1.04 | locus YNL307C, strain MCK1, hits give low values 1.03 | locus YNL322C, strain KRE1 (second series), hits give low values 1.05 | locus YNL322C, strain KRE1, hits give low values 1 | locus YNR049C, strain mso1, hits give low values 0.993 | locus YNR052C, strain pop2, hits give low values 1.02 | locus YOL006C, strain TOP1, hits give low values 1.03 | locus YOL012C, strain htz1 0.716 | locus YOL147C, strain pex11, hits give low values 1.03 | locus YOR001W, strain rrp6, hits give low values 1.01 | locus YOR061W, strain CKA2, hits give low values 1.01 | locus YOR069W, strain VPS5, hits give low values 1 | locus YOR070C, strain gyp1, hits give low values 1.03 | locus YOR080W, strain dia2, hits give low values 1.05 | locus YOR083W, strain WHI5, hits give low values 1.03 | locus YOR106W, strain vam3, hits give low values 1.02 | locus YOR136W, strain idh2, hits give low values 1.03 | locus YOR144C, strain elg1, hits give low values 1.02 | locus YOR184W, strain ser1, hits give low values 1.05 | locus YOR231W, strain MKK1, hits give low values 0.997 | locus YOR265W, strain rbl2, hits give low values 1.03 | locus YOR270C, strain vph1, hits give low values 1.08 | locus YOR290C, strain snf2, hits give low values 0.962 | locus YOR316C, strain cot1, hits give low values 1.03 | locus YPL051W, strain arl3, hits give low values 1.04 | locus YPL078C, strain atp4, hits give low values 1.03 | locus YPL106C, strain sse1, hits give low values 1.01 | locus YPL240C, strain hsp82, hits give low values 0.985 | locus YPL256C, strain CLN2, hits give low values 0.982 | locus YPR119W, strain clb2, hits give low values 1.03 | locus YPR141C, strain kar3, hits give low values 1.03 | locus YPR163C, strain tif3, hits give low values 1.04 | locus YPR167C, strain met16, hits give low values 1.02 | strain wtn01, hits give low values 1.04

Reference: PubChem BioAssay AID1159580 (chemical genetic matrix, 2015)
